Results on three compounds are retold here after PubChem BioAssay (EPA / NIEHS).

Read-out in test [1]: Interleukin-1 alpha (IL1a), IL1A (gene 3552)
Briefly: BSK_KF3CT_IL1a: BioMAP Diversity Plus: KF3CT Assay for Interleukin-1 alpha (IL1a) Biomarker Activity (AID 2283070). Conditions: primary human keratinocytes with fibroblasts; actives raise or lower the signal. The gist of the method:
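Readout is IL-1a level by ELISA, compared bidirectionally with DMSO as baseline. Cells: human keratinocytes co-cultured with foreskin fibroblasts, harvested 24 h post-dose.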

Read-out in test [2]: TIMP metallopeptidase inhibitor 2 (TIMP2), TIMP2 (gene 7077)
Briefly: BSK_KF3CT_TIMP2: BioMAP Diversity Plus: KF3CT Assay for TIMP metallopeptidase inhibitor 2 (TIMP2) Biomarker Activity (AID 2283071). To be noted: primary human keratinocytes with fibroblasts; actives raise or lower the signal. Put shortly:
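TIMP-2 measured by ELISA at 24 h in human keratinocyte/fibroblast primary co-cultures exposed to chemicals. Both increases and decreases were fitted against DMSO. Parallel cultures were stained with SRB for total protein as an overt-cytotoxicity check.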

Read-out in test [3]: Transforming growth factor beta 1 (TGFb1), TGFB1 (gene 7040)
In words: BSK_KF3CT_TGFb1: BioMAP Diversity Plus: KF3CT Assay for Transforming growth factor beta 1 (TGFb1) Biomarker Activity (AID 2283072). To be noted: primary human keratinocytes with fibroblasts; actives raise or lower the signal. The gist of the method:
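ELISA quantifies TGF-b1 at 24 h post-dose in a primary human skin co-culture of keratinocytes and fibroblasts, with gain or loss judged against DMSO. Parallel SRB total-protein staining flags overt cytotoxicity.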

Read-out in test [4]: C-C motif chemokine 2 (Homo sapiens) (UniProt P13500)
In words: BSK_KF3CT_MCP1: BioMAP Diversity Plus: KF3CT Assay for Monocyte Chemoattractant Protein 1 (MCP1/CCL2) Biomarker Activity (AID 2283073). To be noted: primary human keratinocytes with fibroblasts; actives raise or lower the signal. The gist of the method: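 Keratinocytes and foreskin fibroblasts were co-cultured, dosed with chemical, and sampled 24 h later. MCP-1 was quantified by ELISA, and the endpoint was analyzed with bidirectional fitting using DMSO as negative control.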

Read-out in test [5]: Matrix Metallopeptidase 9 (MMP9), MMP9 (gene 4318)
Briefly: BSK_KF3CT_MMP9: BioMAP Diversity Plus: KF3CT Assay for Matrix Metallopeptidase 9 (MMP9) Biomarker Activity (AID 2283074).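 On AC50: MMP9 protein level quantified by ELISA in the co-culture.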 Conditions: primary human keratinocytes with fibroblasts; actives raise or lower the signal. The gist of the method: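 Values come from bidirectional fitting relative to DMSO of MMP-9 levels, which were measured by ELISA. Measurements were taken 24 h after chemical dosing of a keratinocyte and foreskin fibroblast co-culture.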

Read-out in test [6]: urokinase plasminogen activator (uPA), PLAU (gene 5328)
In words: BSK_KF3CT_uPA: BioMAP Diversity Plus: KF3CT Assay for urokinase plasminogen activator (uPA) Biomarker Activity (AID 2283075). To be noted: primary human keratinocytes with fibroblasts; actives raise or lower the signal. Put shortly:
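Values derive from bidirectional fitting against DMSO controls. Keratinocyte/foreskin fibroblast co-cultures received chemical; 24 h later uPA was detected by ELISA, with SRB total-protein staining in parallel wells for overt cytotoxicity.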

Read-out in test [7]: CD40, CD40 (gene 958)
In words: BSK_LPS_CD40: BioMAP Diversity Plus: LPS Assay for CD40 Biomarker Activity (AID 2283076). Conditions: primary human HUVEC with PBMC; actives raise or lower the signal. The gist of the method:
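CD40 signal, measured by ELISA, is fitted in both directions relative to DMSO vehicle. The system is an LPS-driven human vascular primary co-culture of endothelial cells and PBMC, sampled 24 h after compound addition.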

Read-out in test [8]: E-selectin (Homo sapiens) (UniProt P16581)
Briefly: BSK_LPS_Eselectin: BioMAP Diversity Plus: LPS Assay for Eselectin Biomarker Activity (AID 2283077). Conditions: primary human HUVEC with PBMC; actives raise or lower the signal. Put shortly:
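Signal of E-selectin, detected by ELISA, served as the endpoint; cells were umbilical vein endothelium with PBMC, read 24 h after treatment. DMSO defined baseline, and both increases and decreases were fitted.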

Read-out in test [9]: Interleukin-8 (IL8), CXCL8 (gene 3576)
In words: BSK_LPS_IL8: BioMAP Diversity Plus: LPS Assay for Interleukin-8 (IL8) Biomarker Activity (AID 2283078). Conditions: primary human HUVEC with PBMC; actives raise or lower the signal. Put shortly: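 Endothelial cells and PBMC from human donors are co-cultured, treated with chemicals and LPS, then assayed for IL-8 by ELISA after 24 h. Parallel SRB staining (0.1% SRB after 10% TCA fixation, 560 nm) flags cytotoxicity.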

A short description of test [10]: BSK_LPS_SRB: Viability Assessment in the BioMAP Diversity Plus: LPS Assay (AID 2283079).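 Further: total protein by sulforhodamine B absorbance as a cytotoxicity measure; measured one day after compound addition; fitted in both directions against DMSO so loss or gain of signal counts.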 To be noted: primary human HUVEC with PBMC. The gist of the method: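 Overt cytotoxicity was gauged by sulforhodamine B total-protein staining in a primary human vascular endothelial and mononuclear cell co-culture 24 h post-dosing. Activity was fitted in both directions relative to DMSO.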

Read-out in test [11]: Interleukin-1 alpha (IL1a), IL1A (gene 3552)
In words: BSK_LPS_IL1a: BioMAP Diversity Plus: LPS Assay for Interleukin-1 alpha (IL1a) Biomarker Activity (AID 2283080). To be noted: primary human HUVEC with PBMC; actives raise or lower the signal. The gist of the method:
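Measured: IL-1 alpha via ELISA at 24 h in LPS-activated human umbilical vein endothelium–PBMC co-culture. Baseline: DMSO, bidirectional fitting.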

Read-out in test [12]: Monocyte Chemoattractant Protein-1 (MCP1), CCL2 (gene 6347)
In words: BSK_LPS_MCP1: BioMAP Diversity Plus: LPS Assay for Monocyte Chemoattractant Protein-1 (MCP1) Biomarker Activity (AID 2283081).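 On AC50: secreted MCP-1 protein quantified by ELISA in culture supernatant.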 Conditions: primary human HUVEC with PBMC; actives raise or lower the signal. The gist of the method: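 LPS-stimulated HUVEC/PBMC co-culture; chemical, 24 h; MCP-1 by ELISA; bidirectional fit vs DMSO; cytotoxicity via SRB (0.1% stain, 10% TCA fix, 560 nm) in parallel wells.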

A short description of test [13]: BSK_LPS_PGE2: BioMAP Diversity Plus: LPS Assay for Prostaglandin E2 (PGE2) Biomarker Activity (AID 2283082).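 On AC50: secreted prostaglandin E2 measured by ELISA in LPS-stimulated co-culture.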 Conditions: primary human HUVEC with PBMC; actives raise or lower the signal. The gist of the method:
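PGE2 release measured by ELISA in an LPS-activated co-culture of human umbilical vein endothelial cells and peripheral blood mononuclear cells, read at 24 h post-dosing. DMSO served as baseline for bidirectional curve fitting.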

Read-out in test [14]: Macrophage colony-stimulating factor (MCSF), CSF1 (gene 1435)
Briefly: BSK_LPS_MCSF: BioMAP Diversity Plus: LPS Assay for Macrophage colony-stimulating factor (MCSF) Biomarker Activity (AID 2283083). To be noted: primary human HUVEC with PBMC; actives raise or lower the signal. Put shortly: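 Compound is added to a human vascular primary co-culture of umbilical vein endothelium and blood mononuclear cells. After 24 h, M-CSF is quantified by ELISA. Signal changes are fitted in both directions against DMSO.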

Read-out in test [15]: Tissue Factor, F3 (gene 2152)
Briefly: BSK_LPS_TissueFactor: BioMAP Diversity Plus: LPS Assay for Tissue Factor Biomarker Activity (AID 2283084). Conditions: primary human HUVEC with PBMC; actives raise or lower the signal. The gist of the method: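 In this co-culture system of umbilical vein endothelium with PBMC, stimulated with LPS, cell-surface CD142 is detected by ELISA at 24 h. Endpoint values derive from bidirectional fitting, DMSO serving as baseline.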

Read-out in test [16]: Tumor necrosis factor (Homo sapiens) (UniProt P01375)
Briefly: BSK_LPS_TNFa: BioMAP Diversity Plus: LPS Assay for Tumour Necrosis Factor alpha (TNFa) Biomarker Activity (AID 2283085). Conditions: primary human HUVEC with PBMC; actives raise or lower the signal. The gist of the method: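 TNFa was quantified by ELISA in LPS-activated co-cultures of human endothelial cells and PBMC, 24 h post-dosing. Both increases and decreases versus DMSO were fitted.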

Read-out in test [17]: Vascular cell adhesion molecule 1 (VCAM1), VCAM1 (gene 7412)
Briefly: BSK_LPS_VCAM1: BioMAP Diversity Plus: LPS Assay for Vascular cell adhesion molecule 1 (VCAM1) Biomarker Activity (AID 2283086). To be noted: primary human HUVEC with PBMC; actives raise or lower the signal. The gist of the method:
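VCAM-1 quantified by ELISA in an LPS-activated co-culture of human endothelial cells and peripheral blood mononuclear cells, read 24 h post-treatment. Fitted in both directions versus DMSO; parallel SRB staining flags overt cytotoxicity.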

Read-out in test [18]: CD38, CD38 (gene 952)
Briefly: BSK_SAg_CD38: BioMAP Diversity Plus: SAg Assay for CD38 Biomarker Activity (AID 2283087). To be noted: primary human HUVEC with PBMC; actives raise or lower the signal. The gist of the method:
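CD38 quantified by ELISA (fluorescence) in a superantigen-activated endothelial cell–PBMC co-culture at 24 h post-dose. Activity fitted in both directions relative to DMSO; parallel SRB and Alamar Blue cytotoxicity read-outs.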

Read-out in test [19]: CD69, CD69 (gene 969)
In words: BSK_SAg_CD69: BioMAP Diversity Plus: SAg Assay for CD69 Biomarker Activity (AID 2283089).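 On AC50: cell surface CD69 protein quantified by ELISA with fluorescence detection.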 To be noted: primary human HUVEC with PBMC; actives raise or lower the signal. Put shortly: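 HUVEC co-cultured with PBMC were dosed with chemical, and CD69 was measured by ELISA with fluorescence read-out 24 h later. Bidirectional curve fitting used DMSO as negative control and activity baseline.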

Read-out in test [20]: CD40, CD40 (gene 958)
Briefly: BSK_SAg_CD40: BioMAP Diversity Plus: SAg Assay for CD40 Biomarker Activity (AID 2283088). To be noted: primary human HUVEC with PBMC; actives raise or lower the signal. The gist of the method:
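Fluorescence ELISA read-out of CD40 from umbilical vein endothelium plus peripheral blood mononuclear cells, sampled 24 h after dosing. Values come from bidirectional curve fitting with DMSO as baseline.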

Activity calls are given as the source filed them. How the source made its calls: active means hit-call score of the fitted dose curve at least 0.9, where 1 is the maximum; inactive means score below 0.9.

Sequence of Tumor necrosis factor (Homo sapiens) (P01375 whole entry, looked up): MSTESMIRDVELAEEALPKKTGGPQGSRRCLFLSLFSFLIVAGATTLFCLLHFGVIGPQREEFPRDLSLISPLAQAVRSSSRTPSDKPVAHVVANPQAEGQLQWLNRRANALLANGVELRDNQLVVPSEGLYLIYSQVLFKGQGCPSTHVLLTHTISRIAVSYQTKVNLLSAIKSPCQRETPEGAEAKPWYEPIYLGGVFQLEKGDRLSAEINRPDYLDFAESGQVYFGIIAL
Sequence of E-selectin (Homo sapiens) (P16581 whole entry, looked up): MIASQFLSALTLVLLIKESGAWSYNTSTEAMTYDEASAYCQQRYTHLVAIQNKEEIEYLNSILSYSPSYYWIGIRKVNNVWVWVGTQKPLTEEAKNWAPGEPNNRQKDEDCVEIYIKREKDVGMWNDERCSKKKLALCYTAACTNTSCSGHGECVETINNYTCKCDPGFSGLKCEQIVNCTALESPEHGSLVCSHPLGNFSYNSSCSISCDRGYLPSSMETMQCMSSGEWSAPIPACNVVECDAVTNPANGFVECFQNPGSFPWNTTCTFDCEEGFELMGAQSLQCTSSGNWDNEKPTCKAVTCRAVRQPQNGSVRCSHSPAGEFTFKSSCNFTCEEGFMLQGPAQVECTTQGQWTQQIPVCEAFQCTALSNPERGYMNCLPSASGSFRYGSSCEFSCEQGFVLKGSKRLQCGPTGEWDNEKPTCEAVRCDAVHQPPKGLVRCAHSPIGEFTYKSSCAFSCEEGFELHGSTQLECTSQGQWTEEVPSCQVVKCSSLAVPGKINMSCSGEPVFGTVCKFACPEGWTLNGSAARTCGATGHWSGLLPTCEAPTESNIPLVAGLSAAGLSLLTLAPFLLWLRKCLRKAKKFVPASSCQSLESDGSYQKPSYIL

As for `CN1COCN(Cc2cnc(Cl)s2)C1=N[N+](=O)[O-]`, the outcome in test [1], in test [2], in [3], in test [4], in test [5] and in test [6] was inactive. Moreover, the outcome in [7], in test [8], in test [9], in test [10], in [11] and in test [12] was inactive. The outcome in test [13], in test [14], in test [15], in test [16], in test [17] and in test [18] was inactive. Besides, in test [19], the outcome was inactive.

As to `CNc1cnn(-c2cccc(C(F)(F)F)c2)c(=O)c1Cl`, the result in test [1], in test [2], in test [3], in test [4], in test [5] and in test [6] was inactive. Moreover, the outcome in test [7], in test [8], in test [9], in test [10], in [11] and in test [12] was inactive. In addition, the outcome in [13], in test [14], in test [15], in test [16] and in [17] was inactive. Further, the concentration at half-maximal activity (AC50) in test [18] was 9.82 µM (active); in [19], 29.1 µM (active).

Turning to `C=C(C)[C@H]1Cc2c(ccc3c2O[C@@H]2COc4cc(OC)c(OC)cc4[C@@H]2C3=O)O1`, the result in [1], in test [2], in test [3], in [4], in test [6] and in test [9] was inactive. The result in test [16] was inactive. Also, the AC50 in [5] is 16.7 µM (active); in [7], 6.01 µM (active); in test [8], 20 µM (active); in [10] it was 10.9 µM (active); in [12] it was 26.8 µM (active); in test [13], 0.702 µM (active). The AC50 in test [14] was 13.4 µM (active); in test [15], 8.75 µM (active); in test [17] it was 5.99 µM (active); in test [18], 5.59 µM (active); in test [20], 7.75 µM (active); in test [19], 3.97 µM (active).

As usually defined, the AC50 is the concentration at which the activity in the assay is half-maximal.
